{"source": "ChEMBL document CHEMBL3988442", "about": "“University of Dundee, Small-Polar-MMV Screening Library” (2021)", "note": "Among all 48,000 compounds or so, about 13,000 (27%) showed an effect of 50% or more. The list shows a part of the results.", "data": [{"tested_on": "Wolbachia pipientis", "experiment": "Anti-Wolbachia Cell-Based Screen", "format": "functional", "design": "scale not given: in the data most compounds retested in dose-response had high values", "conditions": "5 µM", "units": {"Percent Effect": "%"}, "values": [{"smiles": "Cc1n[nH]cc1CNCC(c1ccsc1)N(C)C", "note": "(stereo not given)", "Percent Effect": 26.65}, {"smiles": "COc1ccc(C(=O)n2nc(C)c(C)c2C)cc1", "Percent Effect": 10.75}, {"smiles": "Cc1cccc(OC2CCN(S(=O)(=O)Cc3cccc(F)c3)CC2)n1", "Percent Effect": -8.664}, {"smiles": "Cc1cccc(N2CCC(N3CCCC4(CN(C)C(=O)O4)C3)CC2)c1C", "note": "(stereo not given)", "Percent Effect": 11.85}, {"smiles": "Cc1ncsc1C(=O)NCCNc1cnccn1", "Percent Effect": 4.216}, {"smiles": "CCN1CCC2(CC1)CN(C(=O)c1cccnc1)c1ccc(Cl)cc12.O=C(O)C(F)(F)F.O=C(O)C(F)(F)F", "Percent Effect": 116.9}, {"smiles": "Cc1csc2ncc(-c3ccnc(N4CCC[C@H](C(N)=O)C4)n3)c(=O)n12", "Percent Effect": 107.6}, {"smiles": "O=C(c1ccc[nH]1)N1C[C@H]2CC[C@@H]1CN(c1ncccn1)C2", "Percent Effect": -10.43}, {"smiles": "CN(Cc1ccc(F)c2cccnc12)C1CCS(=O)(=O)C1", "note": "(stereo not given)", "Percent Effect": 8.686}, {"smiles": "COc1ccccc1Oc1ncccc1CNC(=O)[C@@H](N)CCO", "Percent Effect": -18.01}, {"smiles": "CN(C)S(=O)(=O)NCc1cccnc1Oc1ccccc1F", "Percent Effect": -2.54}, {"smiles": "Cc1cc(CNC(=O)N2CCN(c3ccccc3)CC2)no1", "Percent Effect": 0.5807}, {"smiles": "CCc1ncncc1C(=O)N1CCOC(c2nc(C)n[nH]2)C1", "note": "(stereo not given)", "Percent Effect": 2.402}, {"smiles": "CN(Cc1cccnc1)Cc1cncc2c1CCN(Cc1ccoc1)C2.Cl.Cl.Cl", "Percent Effect": 98.31}, {"smiles": "Cn1nc2c(c1NC(=O)c1ccc(C3CCCN3C3CCC3)s1)CCC2", "note": "(stereo not given)", "Percent Effect": 91.78}, {"smiles": "Cc1nc(C2CCCN(C(=O)COCc3ccccc3Cl)C2)no1", "note": "(stereo not given)", "Percent Effect": -13.21}, {"smiles": "CCN(CC)Cc1cn2c(n1)CN(Cc1c(C)noc1C)CC2.O=C(O)C(F)(F)F.O=C(O)C(F)(F)F", "Percent Effect": 104}, {"smiles": "O=C1CC2(CCN(C(=O)c3ccccn3)CC2)Oc2c(Cl)cc(Cl)cc21", "Percent Effect": 107.9}, {"smiles": "Cc1nc(CN2CCOC(c3nc(C(C)C)n[nH]3)C2)oc1C", "note": "(stereo not given)", "Percent Effect": -6.661}, {"smiles": "Cc1nc(-c2ccsc2)ccc1C(=O)O", "Percent Effect": -6.285}, {"smiles": "Cc1noc(C)c1CN(Cc1ccccc1)C(C)C", "Percent Effect": -1.884}, {"smiles": "Cc1ccc(C(=O)N2CC3(CCNCC3)c3cc(Cl)ccc32)cn1.O=C(O)C(F)(F)F.O=C(O)C(F)(F)F", "Percent Effect": 107.7}, {"smiles": "Cc1nc(CN2CCN(C(=O)CCC(=O)c3ccccc3)CC2)no1", "Percent Effect": 17.55}, {"smiles": "CCCc1c(C(=O)N2CCN(c3cnccn3)CC2)cnn1C", "Percent Effect": 10.15}, {"smiles": "CC(c1nccs1)N(C)C(=O)c1cc(CN(C)Cc2ccccc2)on1", "note": "(stereo not given)", "Percent Effect": -3.289}, {"smiles": "O=C(CCn1ncc2ccccc21)N1CCCC(Cc2cccnc2)C1", "note": "(stereo not given)", "Percent Effect": 101.6}, {"smiles": "Cn1c(Cn2ccnc2)nnc1C1CCCN(CC(C)(C)C)C1", "note": "(stereo not given)", "Percent Effect": -0.4988}, {"smiles": "O=C(CNC1CCc2ncnn2C1)N(Cc1cccs1)C1CC1", "note": "(stereo not given)", "Percent Effect": 0.7257}, {"smiles": "CCOc1ccc(S(=O)(=O)NCCCc2ccc(N(C)C)cc2)cc1F", "Percent Effect": 11.9}, {"smiles": "O=C(NCC1CCCCC1)c1nnn(-c2ccc(Br)cc2)n1", "Percent Effect": -0.9526}, {"smiles": "Cc1cc(C)n(CC(C)CNC(=O)N(C)Cc2cc(C)on2)n1", "note": "(stereo not given)", "Percent Effect": "9.156"}, {"smiles": "CCN(CC1CCOC1)C(=O)c1cc(OC)c2c(c1)OCCO2", "note": "(stereo not given)", "Percent Effect": -3.228}, {"smiles": "CC(NC(=O)c1cccnc1N(C)C)c1ccccc1Br", "note": "(stereo not given)", "Percent Effect": 9.946}, {"smiles": "O=C(CC1CCCO1)N1CCCN(c2cccnn2)CC1", "note": "(stereo not given)", "Percent Effect": 79.43}, {"smiles": "O=C(CC1CC1)N1CCCn2c(nnc2Cn2cccc2)C1", "Percent Effect": -9.469}, {"smiles": "O=c1ccc(-n2ccnc2)nn1CCNS(=O)(=O)c1ccc(F)c(Cl)c1", "Percent Effect": 15.65}, {"smiles": "CC(C)c1cc(NC(=O)CNC2CCCN(c3cccnn3)C2)on1", "note": "(stereo not given)", "Percent Effect": 100.2}, {"smiles": "CCOc1ccc(S(=O)(=O)NCCCc2ccc(N(C)C)cc2)cc1C", "Percent Effect": 28.94}, {"smiles": "CC(C)(C)C(=O)NCCc1cc2nc(-c3ccncc3)ccn2n1", "Percent Effect": 129.3}, {"smiles": "Cc1cc2n(n1)CC(CNC1CCN(C3CC3)CC1)CN2", "note": "(stereo not given)", "Percent Effect": -6.962}, {"smiles": "CCN(CC)Cc1cc(=O)n2c(n1)CN(S(=O)(=O)C1CC1)CCC2.O=C(O)C(F)(F)F", "Percent Effect": 115.6}, {"smiles": "O=C1CCCC2(CCN(C(=O)c3cnccn3)CC2)N1", "Percent Effect": -3.096}, {"smiles": "O=C(NCc1nnc2n1C(C(=O)NC1CC1)CC2)c1ccc(Cl)cc1Cl", "note": "(stereo not given)", "Percent Effect": 110.4}, {"smiles": "Fc1ccccc1CN1C[C@@H]2CN(Cc3cccnc3)CCO[C@@H]2C1.O=C(O)C(F)(F)F.O=C(O)C(F)(F)F.O=C(O)C(F)(F)F", "Percent Effect": 0.8548}, {"smiles": "Cn1ccnc1CN1CCC2(CC1)CN(CC1CC1)C(=O)CO2", "Percent Effect": -0.08379}, {"smiles": "CN(C)C(=O)c1nc(CN2CC(Cc3ccccc3)CC2=O)no1", "note": "(stereo not given)", "Percent Effect": 4.683}, {"smiles": "COCCn1cc(NC(=O)NCC2CCN(c3ccccc3)C2)cn1", "note": "(stereo not given)", "Percent Effect": 6.997}, {"smiles": "CCNC(=O)[C@@H]1C[C@@H](n2cc(CN(CC)CC)nn2)CN1", "Percent Effect": -7.284}, {"smiles": "CNS(=O)(=O)CCCN1CCN(C(C#N)c2ccccc2)CC1", "note": "(stereo not given)", "Percent Effect": 112.4}, {"smiles": "Cc1noc(C)c1CN1CC2(CCN(C(=O)c3c[nH]cn3)C2)CC1=O", "note": "(stereo not given)", "Percent Effect": -8.686}, {"smiles": "Cc1cc(CN2CC[C@H]3[C@H]2CCN3CC(=O)N(C)C)oc1C.O=C(O)C(F)(F)F.O=C(O)C(F)(F)F", "Percent Effect": -40.85}, {"smiles": "COC(C)c1nc(CN2CCCNCC2)cs1", "note": "(stereo not given)", "Percent Effect": 4.679}, {"smiles": "O=C(NC1CCCN(c2ccc(OC(F)F)cc2)C1)c1cnccn1", "note": "(stereo not given)", "Percent Effect": -2.478}, {"smiles": "O=C(O)C(F)(F)F.O=C(O)C(F)(F)F.O=S(=O)(NCC1OCCc2cn(Cc3ccccn3)nc21)C1CC1", "note": "(stereo not given)", "Percent Effect": 3.652}, {"smiles": "Cc1noc(C)c1CC(=O)NCCN1CCN(S(C)(=O)=O)CC1", "Percent Effect": -3.578}, {"smiles": "CCCC(=O)N(CC)C(c1cccnc1)c1ccc2c(c1)CCO2", "note": "(stereo not given)", "Percent Effect": -14.24}, {"smiles": "Cc1cc2n(n1)CC(CNC1CCN(c3ccccn3)CC1)CN2", "note": "(stereo not given)", "Percent Effect": 4.836}, {"smiles": "CNC(=O)[C@@]12CCO[C@@H]1CCN(S(=O)(=O)c1ccccc1C)C2", "Percent Effect": -56.15}, {"smiles": "Cc1csc(CCNC(=O)C2CCOC2)n1", "note": "(stereo not given)", "Percent Effect": 0.3325}, {"smiles": "CCSc1ncc(CN2CCN(c3ccc(C#N)cc3)C(=O)C2)cn1", "Percent Effect": -0.09513}, {"smiles": "CNS(=O)(=O)Cc1ccc(CNc2cncc(-n3cccn3)n2)cc1", "Percent Effect": 3.239}, {"smiles": "CC(C)CC(=O)N1CCCn2cnc(CNS(C)(=O)=O)c2C1", "Percent Effect": 117}, {"smiles": "CNS(=O)(=O)c1ccc(CNC(=O)c2cc(-c3ccccn3)no2)cc1", "Percent Effect": -10.88}, {"smiles": "CSc1ccc(-c2nc(CN3CCCC(CNC(C)=O)C3)c(C)o2)cc1", "note": "(stereo not given)", "Percent Effect": 24.94}, {"smiles": "COc1c(C2CCCN2C(=O)c2cccn2C)c(C)nn1C", "note": "(stereo not given)", "Percent Effect": -5.9}]}]}
